The list is not random: actives were taken first. Their share in the collection is about 2.3%.
TMEM16A act – activators or potentiators of mouse TMEM16A chloride channel. Q8BHY3. AID 623877. B-score at 10 µM. 340,000 compounds, 0.3% hits. HEK293 TMEM16A/YFP-H148Q/I152L, iodide quench fluorescence; stronger effect = lower value;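 active means fluorescence-ratio B-score plate-corrected deviation score at least 3 library SD below zero, with starting fluorescence score within 5 deviations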;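 further: channel opened by trigger with iodide after compound preincubation; score built on the fluorescence ratio of max minus min over baseline; more negative score means more quench and so TMEM16A activation or potentiation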
CHT inh – human CHT choline transport inhibition; Q9GZV3; CHT-expressing cells, membrane potential dye, choline response; stronger effect = lower value; B-score at 10 µM; 310,000 compounds, 0.86% hits; AID 488975;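 active means B-score over 3 SD under the library average, and starting fluorescence ratio not unusually high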;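 further: choline stimulus applied at its EC90 after an EC20 pre-addition; B-score computed on integrated fluorescence ratio after choline addition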
Target sequence (Q9GZV3 whole entry, looked up): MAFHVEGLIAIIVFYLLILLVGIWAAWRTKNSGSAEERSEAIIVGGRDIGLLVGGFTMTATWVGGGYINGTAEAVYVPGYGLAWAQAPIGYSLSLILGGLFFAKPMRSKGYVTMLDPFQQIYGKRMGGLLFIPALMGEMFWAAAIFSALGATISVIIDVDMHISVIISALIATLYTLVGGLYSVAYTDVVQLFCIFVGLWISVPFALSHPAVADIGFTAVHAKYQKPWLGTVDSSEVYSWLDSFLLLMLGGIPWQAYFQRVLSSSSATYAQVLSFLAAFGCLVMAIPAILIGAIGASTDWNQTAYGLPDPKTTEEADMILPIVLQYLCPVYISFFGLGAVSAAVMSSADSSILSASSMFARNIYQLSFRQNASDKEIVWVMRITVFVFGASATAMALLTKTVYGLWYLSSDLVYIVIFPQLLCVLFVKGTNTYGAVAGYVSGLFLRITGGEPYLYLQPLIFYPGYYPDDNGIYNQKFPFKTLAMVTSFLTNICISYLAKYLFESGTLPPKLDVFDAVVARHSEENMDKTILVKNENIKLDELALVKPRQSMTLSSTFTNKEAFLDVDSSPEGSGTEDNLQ
TMEM16A inh – inhibitors of mouse TMEM16A calcium-activated chloride channel; HEK293 TMEM16A/YFP iodide influx fluorescence, ionomycin; normalized B-score (activity score, 25-100; higher = stronger inhibition) at 10 µM; 310,000 compounds, 1.2% hits;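 active means ratio plate-corrected score three or more library SD toward inhibition, starting fluorescence score within five deviations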;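 further: score derived from kinetic fluorescence span divided by baseline fluorescence per well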
CHT PAM – human CHT allosteric activation | 310,000 compounds, 0.49% hits | Q9GZV3 | AID 488977 | CHT-expressing cells, membrane potential dye, choline EC20; stronger effect = higher value; LV-AA mutant CHT in HEK293 cells | B-score at 10 µM;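 active means initial fluorescence not abnormally high and integrated response B-score, plate-corrected, over 3 SD above library mean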
CHT inh conf – human CHT inhibition, confirmatory screen; CHT activity remaining % of control (stronger effect = lower value), % at 10 µM; shares compounds with CHT inh; 2,400 compounds, 70% hits; CHT-expressing cells, choline membrane potential dye; LV-to-AA substituted CHT, HEK293 cells;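 active means choline transporter activity left, mean of duplicates at 10 µM, below buffer-only control mean minus 3 SD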;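 further: depolarization triggered by choline at its EC90 following an EC20 pre-addition; 0% = hemicholinium-3 full block and 100% = buffer-only control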
HEK293 MPD ctr – activity in parental HEK293 cells lacking CHT; shares compounds with CHT inh; 2,400 compounds, 4% hits; membrane potential dye, choline response; active = decrease or increase beyond buffer ±3SD; membrane potential ratio readout (active if shifted either direction beyond buffer ±3SD; no single direction) at 10 µM; AID 493222;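 further: parental cells lack the transporter so any hit is non-specific; ratio is peak minus trough fluorescence over baseline after EC90 choline challenge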
* hit, by the source's call; i = inactive; x = no result given.

SMILES	TMEM16A act	CHT inh	TMEM16A inh	CHT PAM	CHT inh conf	HEK293 MPD ctr
Cc1nnc(SCC(=O)NNC(=O)c2ccccc2)n1Cc1ccccc1	i	x	x	x	x	x
C=CCc1ccc(OCC(O)CN2CCC(Cc3ccccc3)CC2)c(OC)c1 (centres undefined)	i	-7.24*	i	i	31.1%*	i
O=c1cc(CNc2ccc(Br)cc2)nc2sccn12	i	-5.4*	i	i	59.2%*	i
CC(Oc1ccccc1Cl)C(=O)Nc1ccc(S(=O)(=O)Nc2nccs2)cc1 (centres undefined)	i	-7.68*	i	i	65.5%*	i
Cc1cc(C)c(NC(=O)CN(C)C(=O)CNC(=O)c2cccs2)c(C)c1	i	x	x	x	x	x
COc1ccc(OC)c(S(=O)(=O)NCC(c2ccco2)S(=O)(=O)c2ccccc2)c1 (centres undefined)	i	i	i	i	x	x
COc1cccc(NC(=O)c2ccc(N3C(=O)C4CC=C(C)CC4C3=O)cc2)c1 (centres undefined)	i	i	i	i	x	x
COc1ccc(C2=NNC(=O)C2(C)Br)cc1 (centres undefined)	i	x	x	x	x	x
O=C(COC(=O)Cc1cccc(C(F)(F)F)c1)NCc1ccco1	i	x	x	x	x	x
CN(CCCN1CCCCC1)C(=O)c1cc(COc2ccc(F)cc2F)on1	i	i	i	i	x	x
Cc1cc2n(n1)C(c1ccc3c(c1)OCO3)Nc1c(C)cccc1-2 (centres undefined)	x	-5.08*	i	i	i	i
CCCCCCn1c(=O)c(-c2ccccc2)c(O)c2ccccc21	i	i	i	i	x	x
CC(C)(C)c1ccc(CN(Cc2ccco2)Cc2nnnn2C2CCCC2)cc1	i	i	i	i	x	x
O=C(Nc1cccnc1)c1ccc(COc2ccccc2Br)o1	i	-5.74*	i	i	54.9%*	i
Cc1ccccc1CNS(=O)(=O)c1c(C(=O)N2CCCC2)c(C)n(C)c1C	i	i	i	i	x	x
CCCn1cc(C(=O)OCC)c(=O)c2cc(F)c(F)cc21	i	i	i	i	x	x
O=C(C1CC(=O)N(C2CCCC2)C1)N1CCC(Cc2ccccc2)CC1 (centres undefined)	i	-5.77*	i	i	55.3%*	i
CCCn1cnc2cc(NCc3cccs3)ccc21	i	i	i	i	x	x
CCCCNC(=O)NNC(=O)c1cc(C)on1	i	i	i	i	x	x
O=C(/C=C/c1ccc(O)c(O)c1)OC(Cc1ccc(O)c(O)c1)C(=O)O (centres undefined)	i	i	i	i	x	x
COc1ccc(S(=O)(=O)c2cnc3ccc(OC)cc3c2N2CCC3(CC2)OCCO3)cc1	i	-9.66*	i	i	22.8%*	i
Cc1oc(-c2cccs2)nc1CN1CCN(C(C)C)C(CCO)C1 (centres undefined)	i	i	i	i	x	x
Cc1c(C(=O)OCC2CCCO2)[nH]c2c1C(=O)CC(c1ccc(N(C)C)cc1)C2 (centres undefined)	i	i	i	i	x	x
NC(=O)CC(NC(=O)c1cccc(Br)c1)c1ccc(NC2CCCCCCC2)c([N+](=O)[O-])c1 (centres undefined)	i	i	i	i	x	x
CC1(C)CC(=O)C(N=Nc2cc(S(=O)(=O)N3CCOCC3)ccc2Cl)=C(O)C1	x	i	i	i	x	x
SMILES	TMEM16A act	CHT inh	TMEM16A inh	CHT PAM	CHT inh conf	HEK293 MPD ctr
CC(C)C(=O)Nc1cccc(NC(=O)c2ccc(Cl)cc2Cl)c1	i	-9.43*	i	i	42.9%*	i
CC(C)c1nnc(NC(=O)c2nc(S(=O)(=O)Cc3ccc(F)cc3)ncc2Cl)s1	i	-6.16*	i	i	19.4%*	i
COc1ccc(CC(=O)NCc2cn3ccsc3n2)cc1	i	i	i	i	x	x
C=CCn1c(SCc2ccc(Cl)cc2)nc2cc(C(=O)N3CCC(C(N)=O)CC3)ccc2c1=O	i	i	i	i	x	x
CCc1nnc(NC(=O)c2nc(S(=O)(=O)Cc3ccc(C)cc3)ncc2Cl)s1	i	-8.3*	i	i	31.9%*	i
COc1ccc(C2SCC(=O)N2CCc2ccc(OC)c(OC)c2)cc1 (centres undefined)	i	-6.01*	i	i	42.5%*	i
CCCCCCn1c(=O)c(F)cn(Cc2ccc(OC)c([N+](=O)[O-])c2)c1=O	i	-6.68*	i	i	i	i
O=C1[C@H](CC[C@H](O)c2ccc(F)cc2)[C@@H](c2ccc(O)cc2)N1c1ccc(F)cc1	x	i	i	i	x	x
CCCCn1c(-c2csc(CCC)c2)n[nH]c1=S	i	-5.57*	i	i	i	i
O=C(CCCCCCCC(=O)NNC(=O)Nc1ccccc1)NNC(=O)Nc1ccccc1	i	i	i	i	x	x
Nc1ncnc(Nc2ccccc2)n1	i	i	i	i	x	x
CN(C)c1ccc(C2/C(=C(/O)c3ccccc3)C(=O)C(=O)N2CCCC(=O)O)cc1 (centres undefined)	i	-6.62*	i	i	i	i
COc1ccccc1NC(=O)CNS(=O)(=O)c1ccccc1	i	-5.72*	i	i	i	i
CCCCCCCCc1nnc(N)s1	i	i	i	i	x	x
CCN(CC)CCCNC(=O)c1cn(CC)c2ccc(S(=O)(=O)N(C)C3CCCCC3)cc2c1=O	i	-5.73*	i	i	60.7%*	i
O=C(NCCc1ccc(Cl)cc1)C1CCCN(c2ncnc3c2nc2n3CCCCC2)C1 (centres undefined)	i	i	i	i	x	x
O=[N+]([O-])c1cc([N+](=O)[O-])c2c(=Nc3ccccc3)n(-c3ccccc3)n(O)c2c1	i	-6.22*	i	i	60.8%*	i
O=C(Nc1ccccc1Cl)C1CCCN(c2ncnc3c2nc2n3CCCCC2)C1 (centres undefined)	i	-5.19*	i	i	25.6%*	i
CCCCn1c(=O)[nH]c(=O)c2c1nc(-c1ccc(C)c([N+](=O)[O-])c1)n2CC	i	i	i	i	x	x
NC(=O)c1ccc(NCCc2ccccc2)c([N+](=O)[O-])c1	i	-4.98*	i	i	i	i
CCCCN1C(=O)C(O)(CC(=O)c2ccco2)c2cc(Br)ccc21 (centres undefined)	i	-5.64*	i	i	i	i
N#C/C(=N/Nc1ccc(OC(F)(F)F)cc1)C(N)=S	i	-11.1*	100*	i	29.8%*	i
C=CCn1c(SCC(=O)NC2(C)CCS(=O)(=O)C2)nc2ccccc21 (centres undefined)	i	x	x	x	x	x
CCCCNS(=O)(=O)c1ccc(NC(=O)c2c(-c3ccccc3Cl)noc2C)cc1	i	-4.99*	i	i	54.0%*	i
Oc1ccccc1CNCCCN1CCOCC1	i	i	i	i	x	x
CCC1=C(c2ccc(C)cc2)S(=O)(=O)N=C1N1CCC(C(=O)NCCCN2CCCCC2)CC1	i	i	i	i	x	x
